Source: PMC7819943, “Rice protein-binding microarrays: a tool to detect cis-acting elements near promoter regions in rice”
In all, about 35,000 sequences were measured (“fluorescence intensity (a.u.)”: median about 10,000, highest 2% from about 52,000 on). Only a selection was taken, and the highest values are over-represented in it overall.

target: T1, OsWOX13 (Oryza sativa, UniProt Q5QMM3 1-267); assay: protein-binding microarray (RPBM); PBS, 2% BSA, 51.3 ng/ul salmon testes DNA, 50 uM zinc acetate, 200 nM TF, 25 C, 1 h; high values mean tight binding; settings: protein: recombinant; tags: N-terminal polyhistidine and DsRed monomer fusion (pET32a); label: CyDye5-dUTP incorporated in the synthesized complementary strand; 3' TTTTT single-stranded linker to array surface; dsDNA, one strand shown
T1 sequence: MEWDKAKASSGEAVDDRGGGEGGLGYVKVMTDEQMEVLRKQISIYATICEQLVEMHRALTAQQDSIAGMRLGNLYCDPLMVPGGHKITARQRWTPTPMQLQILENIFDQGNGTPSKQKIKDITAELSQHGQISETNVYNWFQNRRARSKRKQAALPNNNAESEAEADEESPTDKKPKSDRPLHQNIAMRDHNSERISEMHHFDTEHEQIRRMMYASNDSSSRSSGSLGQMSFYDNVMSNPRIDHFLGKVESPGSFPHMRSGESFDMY
Summary of the method: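 Transcription factors were made in E. coli BL21-CodonPlus as N-terminal fusions to a polyhistidine tag and DsRed, then purified on Ni–NTA. After primer extension with Cy5-dUTP and blocking with 2% BSA, a custom Agilent array was exposed for 1 h at 25 °C to 200 nM protein in PBS, 2% BSA, salmon testes DNA and 50 µM zinc acetate. Washed arrays were scanned on an Axon 4000B, and the binding signal is per-feature fluorescence intensity in arbitrary units.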

Row | Sequence | binding signal
1 | TTTCATGTAAATTAACACGAGCCTGAATCCTCCGTTGAAGCGGAGTCACCTAGTGCAG | 3750 fluorescence intensity (a.u.)
2 | AGCTAAATTGATTCGTGCACCCAAGTCAACAAGAAAACGTCGGAGTCACCTAGTGCAG | 38900 fluorescence intensity (a.u.)
3 | TGAAATAATTAATTAAATTATCATTAAGCCCCAAACCGAGCGGAGTCACCTAGTGCAG | 57300 fluorescence intensity (a.u.)
4 | TGGCTCTGATCCATCAATTAGGATTTGCCAGTGCCTCTCCCGGAGTCACCTAGTGCAG | 5390 fluorescence intensity (a.u.)
5 | GCAAATTAACTTAATTAATAAGTTGAGCAGCCTGTAGGCCCGGAGTCACCTAGTGCAG | 58200 fluorescence intensity (a.u.)
6 | CCAATTTAATAAAATAAATTGATACTATAAATATTACAATCGGAGTCACCTAGTGCAG | 9090 fluorescence intensity (a.u.)
7 | TTGTGAAATGTTGATGAGGCTGATTGAGCGAGAAGCAGTGCGGAGTCACCTAGTGCAG | 20000 fluorescence intensity (a.u.)
8 | GAACAGGTAATTTAAAATTGATGGAGTTCATAGGATGTCACGGAGTCACCTAGTGCAG | 24200 fluorescence intensity (a.u.)
9 | TATAATTGAATAAATTTTCATATTATATTTATCTTGTGTTCGGAGTCACCTAGTGCAG | 63100 fluorescence intensity (a.u.)
10 | TTGATTGATGTCATTTAAATTATCATTGGTCTTGGTGTATCGGAGTCACCTAGTGCAG | 41100 fluorescence intensity (a.u.)
11 | TCATTAATGATCTAATCACCAACTAAACTCCCTATCAATTCGGAGTCACCTAGTGCAG | 18200 fluorescence intensity (a.u.)
12 | ACAAACACGTAATAACATTAATTTCAATCTACACATCATACGGAGTCACCTAGTGCAG | 9270 fluorescence intensity (a.u.)
13 | TAGTTTTGTAAATGATTGAAATTTTCTAGTGTTAAATAGGCGGAGTCACCTAGTGCAG | 34800 fluorescence intensity (a.u.)
14 | AGGCCCAATTACTGATCGAAATTTCGATGATTTCGATCGACGGAGTCACCTAGTGCAG | 18500 fluorescence intensity (a.u.)
15 | TAGTGATTTTGTGAAATCTCAAAATATATTGATCCAGCTTCGGAGTCACCTAGTGCAG | 5030 fluorescence intensity (a.u.)
16 | GATTCCCTTCTTTTCTTTGGTTGATTTCTTTCTGTATTTCCGGAGTCACCTAGTGCAG | 5880 fluorescence intensity (a.u.)
17 | TCACATTCTTGCATGATTGAACACTCCCTTTCATCCCTCACGGAGTCACCTAGTGCAG | 18900 fluorescence intensity (a.u.)
18 | AGTTTAATGGTGATAATATGATTTCAAAATCTGACAACCGCGGAGTCACCTAGTGCAG | 12500 fluorescence intensity (a.u.)
19 | GTCCTACATATGCTAAATTGGCAATATGTAAAGATTTACTCGGAGTCACCTAGTGCAG | 4980 fluorescence intensity (a.u.)
20 | CTGTATATTGATTGATTGGTTATTCGCAAGAAACATGACTCGGAGTCACCTAGTGCAG | 65100 fluorescence intensity (a.u.)
21 | CTGATTGGCCATGAGTCCAGAGATAGCATTGAACACAGGACGGAGTCACCTAGTGCAG | 32400 fluorescence intensity (a.u.)

Row | Sequence | binding signal
22 | TCTCTTCCTTGCTGTGGTGGCGGCGGGCGGGAGGGCGGCGCGGAGTCACCTAGTGCAG | 12700 fluorescence intensity (a.u.)
23 | GACAAATTTACAGTAGTTTAACTTTAAGCAAAGTCAAAACCGGAGTCACCTAGTGCAG | 6260 fluorescence intensity (a.u.)
24 | TTTTGATTGATAAGTATAACCATGTATAAGCGAAACAATGCGGAGTCACCTAGTGCAG | 64500 fluorescence intensity (a.u.)
25 | CCGGGTGATTGGCATGAATCTGAATGGCTGAATCCTGATGCGGAGTCACCTAGTGCAG | 53400 fluorescence intensity (a.u.)
26 | CTTAATTTAGAGTTGATTTTGGAGTTTCTTTTATCGTAGTCGGAGTCACCTAGTGCAG | 39500 fluorescence intensity (a.u.)
27 | GCCTTAATTGATTAACCGTGTAACATCTTCCTCACGCACCCGGAGTCACCTAGTGCAG | 65500 fluorescence intensity (a.u.)
28 | CTTATTAGCACATGATTAATTAATTATTAACTATTATAAACGGAGTCACCTAGTGCAG | 19500 fluorescence intensity (a.u.)
29 | TTAATTAATTAATTTTCTTCCTAAACATATCCGCTAATCCCGGAGTCACCTAGTGCAG | 53500 fluorescence intensity (a.u.)
30 | ACAATCAATCAATCTTGCTTTCCATTCAAAGTCTTCATTTCGGAGTCACCTAGTGCAG | 35000 fluorescence intensity (a.u.)
31 | GACCTTATTTGCATTGATTGACCTTATTTGCATTGATTTTCGGAGTCACCTAGTGCAG | 19600 fluorescence intensity (a.u.)
32 | TAGATAGATAGATAGATATAGTTGGTGTGTTTGACCCTAGCGGAGTCACCTAGTGCAG | 36400 fluorescence intensity (a.u.)
33 | GGGCATAAATTTTGGTGATTTTCGGTTTTCTGAAGTTCCTCGGAGTCACCTAGTGCAG | 7130 fluorescence intensity (a.u.)
34 | GTTGATGTGATGGAAAATGACTGAAGATTGGATCTAAACTCGGAGTCACCTAGTGCAG | 31100 fluorescence intensity (a.u.)
35 | AACCAATTTATATTGTCAGAAGAAAATGCATTATATAGGTCGGAGTCACCTAGTGCAG | 6730 fluorescence intensity (a.u.)
36 | AGTACAAATGACGGATTAATTAGGCTTAATAAATTCGTCTCGGAGTCACCTAGTGCAG | 19200 fluorescence intensity (a.u.)
37 | TTTACTCATGATTACGCTAATTATTCCACTCAATTCTCACCGGAGTCACCTAGTGCAG | 26100 fluorescence intensity (a.u.)
38 | CTCTTGATTGTATCCTTAGGCACTTTGTATATTCTCGAGTCGGAGTCACCTAGTGCAG | 31700 fluorescence intensity (a.u.)
39 | TGTAATTATAATTTATTTTGTGATGAGTTGTTTTATCACTCGGAGTCACCTAGTGCAG | 55800 fluorescence intensity (a.u.)
40 | CAAAACAGACATAATCTTGTTGGACAGACGTAGCCATGAACGGAGTCACCTAGTGCAG | 12500 fluorescence intensity (a.u.)
41 | CAATAAATTTGAATAGCAATTGGTATATGTCATATCTGGTCGGAGTCACCTAGTGCAG | 14900 fluorescence intensity (a.u.)
42 | GGATGAAATTAGCCCATCAGCAATTACGTGTAGGCCGTAGCGGAGTCACCTAGTGCAG | 3690 fluorescence intensity (a.u.)
